# Test results: ChEMBL document CHEMBL2218924, “A broad activity screen in support of a chemogenomic map for kinase signalling research and drug discovery” (Biochem J, 2013)
# Biological target: T1, Testis-specific serine/threonine-protein kinase 2 (Homo sapiens) (UniProt Q96PF2)
# T1 sequence (whole entry): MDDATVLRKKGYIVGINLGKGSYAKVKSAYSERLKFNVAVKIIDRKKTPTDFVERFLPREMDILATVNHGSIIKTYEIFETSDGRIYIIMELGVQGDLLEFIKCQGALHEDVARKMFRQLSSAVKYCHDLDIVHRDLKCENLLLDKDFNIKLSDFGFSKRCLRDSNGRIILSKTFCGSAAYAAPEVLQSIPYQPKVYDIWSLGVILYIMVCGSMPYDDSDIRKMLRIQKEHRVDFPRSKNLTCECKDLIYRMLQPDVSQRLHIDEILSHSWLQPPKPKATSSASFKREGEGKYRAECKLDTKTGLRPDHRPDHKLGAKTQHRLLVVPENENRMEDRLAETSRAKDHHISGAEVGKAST
# Conditions: at 10 µM
row,Structure (SMILES),residual activity [%]
1,O=[N+]([O-])/C=C/c1ccc2c(c1)OCO2,74
2,COc1cc(OC)c(/C=C2\C(=O)Nc3ccccc32)c(OC)c1,99
3,O=C1Nc2ccc3ncsc3c2/C1=C/c1c[nH]cn1,86
4,O=c1[nH]c2ccccc2n1C1CCN(Cc2ccc(-c3nc4cc5[nH]cnc5cc4nc3-c3ccccc3)cc2)CC1,45
5,CCn1cnc2c(Nc3cccc(Cl)c3)nc(N[C@@H]3CCCC[C@@H]3N)nc21,58
6,N/C(=N\[N+](=O)[O-])N/N=C\c1ccc(-c2cccc([N+](=O)[O-])c2)o1,80
7,CC(C)[C@H](CO)Nc1nc(Nc2cccc(Cl)c2)c2ncn(C(C)C)c2n1,79
8,COC(=O)[C@@]1(O)C[C@H]2O[C@]1(C)n1c3ccccc3c3c4c(c5c6ccccc6n2c5c31)C(=O)NC4,0
9,COc1cc2ncnc(Nc3ccc(OCc4ccccc4)cc3)c2cc1OC,102
10,O=C1NC(=O)c2c1c1c3ccccc3n3c1c1c2c2ccccc2n1C1CCC3O1,96
11,C[S+]([O-])c1ccc(-c2nc(-c3ccc(F)cc3)c(-c3ccncc3)[nH]2)cc1 (stereo unspecified),100
